In the library only some 5.2% were active in any assay of this set; here they are far more common.
NRP1-CendR mod – NRP-1/CendR interaction modulation. inhibition, % at 25 µM. 0.85% of 360,000 active. AID 602438. FAM-RPARPAR peptide binding to NRP-1, fluorescence polarization;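 active = inhibition or corrected inhibition above about 18%, plus a signal ratio from 0.5 to 1.5, limit read from the data, passing the limit was not always enough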
Target sequence (O14786 whole entry, looked up): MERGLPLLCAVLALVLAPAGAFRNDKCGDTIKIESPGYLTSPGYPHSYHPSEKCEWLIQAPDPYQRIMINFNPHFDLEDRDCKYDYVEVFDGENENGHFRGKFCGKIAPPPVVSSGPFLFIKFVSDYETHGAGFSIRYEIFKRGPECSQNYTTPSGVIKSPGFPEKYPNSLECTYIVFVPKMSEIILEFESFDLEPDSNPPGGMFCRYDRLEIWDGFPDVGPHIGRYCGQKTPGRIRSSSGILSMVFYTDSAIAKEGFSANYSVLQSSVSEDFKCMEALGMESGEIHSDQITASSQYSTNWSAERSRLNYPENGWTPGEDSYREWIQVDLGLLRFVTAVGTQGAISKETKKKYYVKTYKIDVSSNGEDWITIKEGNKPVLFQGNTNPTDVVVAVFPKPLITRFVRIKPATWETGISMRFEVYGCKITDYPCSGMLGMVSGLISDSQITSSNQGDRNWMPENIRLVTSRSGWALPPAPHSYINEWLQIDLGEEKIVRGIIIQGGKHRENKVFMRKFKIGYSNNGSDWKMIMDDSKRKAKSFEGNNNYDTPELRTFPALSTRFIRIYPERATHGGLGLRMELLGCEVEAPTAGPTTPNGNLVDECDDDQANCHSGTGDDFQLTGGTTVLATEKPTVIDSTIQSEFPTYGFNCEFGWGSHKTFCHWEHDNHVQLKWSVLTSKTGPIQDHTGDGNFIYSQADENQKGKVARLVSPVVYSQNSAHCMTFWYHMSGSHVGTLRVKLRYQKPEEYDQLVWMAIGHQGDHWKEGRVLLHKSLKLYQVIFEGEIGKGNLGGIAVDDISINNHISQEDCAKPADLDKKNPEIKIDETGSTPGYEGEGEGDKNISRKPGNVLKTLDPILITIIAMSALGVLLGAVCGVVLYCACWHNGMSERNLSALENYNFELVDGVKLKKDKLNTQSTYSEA
PfM18AAP inh – blocks P. falciparum M18 aspartyl aminopeptidase; inhibition, % at 7.35 µM; recombinant PfM18AAP, H-Glu-NHMec fluorogenic cleavage; AID 1822; 1.2% of 290,000 active;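 active = inhibition above the campaign mean inhibition over all tested compounds plus 3 SD, cut at about 28% in these data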
ALR H2O2 inh – blocks human ALR sulfhydryl oxidase activity; purified ALR, DTT oxidation, H2O2 HRP-luminol luminescence; 3.8% of 290,000 active; inhibition, % (no concentration beside the values);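 active = mean replicate inhibition above about 79%, with every replicate also reaching it, limit read from the data; inconclusive = only one of the two criteria met; inactive = mean below limit and not every replicate reaching it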
CR mimetic SO – lowers age-related superoxide in aged yeast cells; S. cerevisiae aged cells, superoxide DHE fluorescence; hits give low values; superoxide response (% of plate mean), % at 10 µM; 0.18% of 330,000 active; AID 2690;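 active = superoxide response under a set limit, about three screen SD below normal, cut at about 65% in these data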;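 also: yeast aged for seven days with compound at 30 °C before DHE staining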
A3G deaminase – inhibitors of human APOBEC3G DNA deaminase. Q9HC16. recombinant A3G, ssDNA deamination FAM/TAMRA fluorescence. inhibition, % at 20 µM. 0.28% of 330,000 active. AID 493012;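 active = inhibition of at least 40% at 20 µM, with no more than 30% in the related APOBEC3A deaminase screen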
A3A deaminase – human APOBEC3A DNA deaminase inhibition | P31941 | recombinant A3A, FAM/TAMRA ssDNA deamination fluorescence | inhibition, % at 20 µM | 0.41% of 330,000 active | AID 493011;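 active = at least 40% inhibition at 20 µM here, with at most 30% in a related deaminase screen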
Numbers stand for hits; n = inactive; u = inconclusive; x = no result given.

SMILES	NRP1-CendR mod	PfM18AAP inh	ALR H2O2 inh	CR mimetic SO	A3G deaminase	A3A deaminase
CCN1CCN(c2ccc(N=Cc3ccc(O)cc3O)cc2)CC1	n	n	98.8	n	n	n
CCCCCc1c(C)nc(NCc2ccccc2)[nH]c1=O	n	n	n	n	n	n
COC(=O)C[C@H]1c2cc(F)ccc2S(=O)(=O)N1C(C)C	26	x	n	n	n	n
CC(=O)N1c2ccc(S(=O)(=O)N3CCC(C(=O)Nc4cccc(C)c4)CC3)cc2CC1C (stereo not drawn)	31	n	n	n	n	n
CCOC(=O)C[C@H]1c2cc(F)ccc2S(=O)(=O)N1C1CCCCC1	26	x	n	n	n	n
COc1ccc(/C=N/Nc2nc3ccccc3[nH]2)c(OC)c1OC	n	n	98	n	n	n
CCCN1CCN(C(=S)Nc2ccc(S(N)(=O)=O)cc2)CC1	n	n	n	n	n	n
Cc1ccc(/C=N/n2c(-c3cccnc3)n[nH]c2=S)o1	n	n	n	n	n	n
CC(C)(C)c1cc(CCC(=O)NNC(=O)c2ccco2)cc(C(C)(C)C)c1O	n	n	x	n	n	n
C=CC[n+]1c(-c2ccc(Cl)cc2Cl)csc1Nc1c(C)n(C)n(-c2ccccc2)c1=O	n	n	94	n	n	n
Cc1cccc(-c2n[nH]c(=S)n2C)c1	n	n	n	n	n	n
Cc1ccc(-c2nc3ncccc3o2)cc1NC(=O)CC(C)C	n	n	x	n	n	n
CC1CCCN(CCCNC(=O)c2cn(C)c3ccc(S(=O)(=O)N(C)C4CCCCC4)cc3c2=O)C1 (stereo not drawn)	n	n	n	n	n	n
S=C(Nc1ccccc1)N(CCN1CCOCC1)Cc1cccc(Cl)c1	n	n	x	n	n	n
C=CC[n+]1c(C)csc1Nc1cccc(Br)c1	n	n	97	n	n	n
Cc1cc(Br)c(Cl)cc1NC(=O)CN1C(=O)C2C3CC(c4ccccc4)C(C3)C2C1=O (stereo not drawn)	n	n	n	n	n	n
COc1ccc(CNC(=O)c2cccc(S(=O)(=O)N3CCN(C)CC3)c2)cc1	n	n	n	n	n	n
O=S1c2ccccc2Nc2ccccc21	n	x	86.8	n	n	n
CCCNC(=O)[C@H]1N2C(=O)c3c(ccc(OC)c3OC)C2SC1(C)C (stereo partly drawn)	28.3	n	n	n	n	n
N#C/C(=C/c1ccc(F)cc1)S(=O)(=O)c1ccccc1	n	n	n	n	n	n
CC(=O)N1CCC(=NNc2nc3ccccc3[nH]2)CC1	n	n	100	n	n	n
Cc1cc2c(N)cccc2nn1	41	n	n	n	n	n
Cc1ccc(NC(=O)c2ncn(CCCNCCCc3ccccc3)n2)cc1C	33.4	x	x	x	x	x
Cc1c(C2Nc3ccccc3NC3=C2C(=O)CC(C)(C)C3)cnn1C (stereo not drawn)	n	n	n	n	n	n
CN1C(=O)C(Cl)(Cl)C(=O)c2ccccc21	n	38.2	x	x	x	x
SMILES	NRP1-CendR mod	PfM18AAP inh	ALR H2O2 inh	CR mimetic SO	A3G deaminase	A3A deaminase
CCCOC(=O)c1ccc(OCC(O)CN2CCN(C(=O)c3ccccc3)CC2)cc1 (stereo not drawn)	n	n	n	n	n	n
Cc1ccc(S(=O)(=O)Nc2ccc(N=Nc3ccc(O)cc3)cc2)cc1	n	n	90	n	n	n
Cc1cc(N2CCOCC2)nc(-c2ccc([N+](=O)[O-])cc2)n1	n	n	100	n	n	n
Cc1ccc(SCC(=O)N2CCN(c3ccccn3)CC2)cc1	n	n	n	n	n	n
CCC(Sc1nc(-c2ccccc2)c(-c2ccccc2)[nH]1)C(=O)O (stereo not drawn)	n	n	82	n	n	n
CC(=O)Nc1ccc(C(=O)NNC(=O)c2csc(N3CCOCC3)n2)cc1	n	x	x	x	x	x
CN(C)CCNc1ncnc2c1ncn2[C@H]1CN(Cc2cccnc2)C[C@@H](CO)O1	n	x	x	x	x	x
CC(=O)Nc1ccc(-c2csc(N/N=C\c3ccncc3)n2)cc1	n	n	99	n	n	n
CCc1nnc(NC(=O)CSc2nnc(CNc3ccc(OC)cc3)n2CC)s1	n	n	n	n	n	n
COCCn1c(SCCN2CCOCC2)nc2c1c(=O)[nH]c(=O)n2C	n	30	x	n	n	n
O=C(c1cccc(OC2CCN(Cc3ccc(F)cc3Cl)CC2)c1)N1CCCC1	n	n	n	n	n	n
O=C(NCCN1CCCCCC1)C1CCN(S(=O)(=O)N2CCOCC2)CC1	22.6	n	n	n	n	n
C(=C1/CCCC2=C1Nc1ncnn1C2c1ccccc1)/c1ccccc1 (stereo not drawn)	x	n	91	n	n	n
O=c1c2cn[nH]c2nc(SCc2cc(=O)n3cc(Br)ccc3n2)n1-c1ccc(Br)cc1	32	n	n	n	n	n
CCOc1ccc2c(c1)OC1(CCC(C)C1)CC2=O (stereo not drawn)	27.7	x	n	x	n	n
CCOc1cc(N2CCOCC2)c(OCC)cc1NC(=O)c1ccccc1	n	n	n	n	n	n
COc1cccc(CC2(CO)CCCN(Cc3[nH]c4ccc(C)cc4c3C)C2)c1 (stereo not drawn)	n	n	n	n	n	n
CCCCCCOc1ccc(/C(C)=N/NC2=NCCN2)cc1[N+](=O)[O-]	n	n	n	n	n	n
O=C(Nc1ccc(Cl)cc1)N1CCSC1=NCc1ccccc1	n	n	n	n	n	n
CCN(CC)S(=O)(=O)c1ccc(N2CCOCC2)c(NC(=O)CN2C(=O)NC(C)(c3ccccc3)C2=O)c1 (stereo not drawn)	n	x	n	n	n	n
Cc1ccc(S(=O)(=O)NNC(=S)Nc2ccc(Cl)cc2)cc1	n	n	u	n	n	n
O=C1NC[C@@H](CCCCN2C[C@H](Cc3ccccc3)N(CCc3ccc(O)cc3)C(=O)C2=O)N(CCc2ccccc2)C1=O	n	x	x	x	x	x
CCOC(=O)c1cc(-c2ccccc2)sc1N	n	n	99	n	n	n
C/C=C/C=C/C(=O)N1CC2(CC(c3cccc(NC(=O)/C=C/C)c3)=NO2)C[C@@H]1C(N)=O (stereo partly drawn)	n	x	n	n	n	n
Cc1ccc2oc(=O)n(CCOc3ccccc3C)c2c1	38.0	n	x	n	n	n
SMILES	NRP1-CendR mod	PfM18AAP inh	ALR H2O2 inh	CR mimetic SO	A3G deaminase	A3A deaminase
Cc1cccc(Nc2n[nH]c(=S)s2)c1C	n	n	99	n	n	n
CCCCn1c(O)c(/C=C/C=C/C=Nc2ccccc2)sc1=S	n	n	n	n	n	n
COc1cc(/C=C(\C#N)C(=O)c2c(C)[nH]c3ccccc23)cc(OC)c1OC	n	n	96	n	n	n
Cc1ccc2occ(C3N[C@H](C(=O)O)CS3)c(=O)c2c1 (stereo partly drawn)	n	n	99	n	n	n
Cc1cccc(NC(=O)NNC(=O)c2ccc3ccccc3c2O)c1	n	n	n	n	n	n
O=C(CNC(=O)c1ccco1)N/N=C/c1cc(Br)ccc1O	n	n	x	n	n	n
COc1cc(/C=N/NC(=O)CCn2nc(C)cc2C)ccc1O	n	n	x	n	n	n
CC(=O)Nc1nc(-c2ccc3c(c2)CC(C)N3C(=O)C2CC2)c(C)s1 (stereo not drawn)	n	n	99	n	n	n
CCOC(=O)c1ccc(NC(=O)CC2C(=O)OCCN2CC)cc1 (stereo not drawn)	n	n	n	n	n	n
Cc1noc(NS(=O)(=O)c2ccc(NC(=O)CSc3n[nH]c(-c4ccccc4)n3)cc2)c1C	n	n	n	n	n	n

High-throughput results (PubChem BioAssay)
